Inconclusive results are not listed. Where a call stands in place of a potency, no number is given. Calls of active or inactive are those of the source. Calls follow the shape of the dose curve; as a rule, active = well fitted inhibition curve with a large enough effect; inconclusive = small, poorly fitted or top-dose-only effect; inactive = no such curve, though single readings can be large or run the other way.

Results on 38 molecules are retold here after PubChem BioAssay AID1508621 (National Center for Advancing Translational Sciences (NCATS), 2021).

The nature of this assay: Confirmatory qHTS for Identification of Small Molecule Inhibitors of Huntingtin Promoter Activity. Also: nearly all actives have a fitted effect of over 65% in size. Summed up: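 HEK293 luciferase reporter cells, 2,500/well, cultured 24 h, then exposed to compounds at up to 57.5 uM final for 24 h at 37C. Firefly luciferase luminescence read; normalized to vehicle (0%) and zero RLU (-100%).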
Potency is read from the fitted curve at half-maximal effect.

For the molecule `Cc1ccc(CN(C(=O)c2ccc(OCC(C)C)cc2)c2ccccn2)o1`, the Potency result was “inactive”.
To `CN1C(=O)c2ccccc2Sc2ccc(NC(=O)NCc3ccc(Cl)cc3)cc21` belongs 23.9 µM (active).
To `CC(C)c1nc2ccc(C(=O)NCCCN3CCN(c4cccc(Cl)c4)CC3)cc2o1` belongs “inactive”; to `CC(C)[C@H](CO)Nc1nc(Nc2ccc(C(=O)O)c(Cl)c2)c2ncn(C(C)C)c2n1`, “inactive”.
To `COc1ccc(NC(=O)Cn2c(SCc3ccc(F)cc3)nc3cccnc32)cc1OC` belongs “inactive”; to `CCS(=O)(=O)c1oc(-c2ccc(F)cc2)nc1S(=O)(=O)c1ccc(Br)cc1`, “inactive”; to `CC(C)[C@H](C(=O)Nc1ccc(C(=O)NO)cc1)c1ccccc1`, “inactive”.
`COc1ccccc1N=c1scc(-c2ccc(S(=O)(=O)N3CCCC3)cc2)n1C`: the Potency was 4.78 µM (active).
To `O=C(Nc1ccccc1)c1ccc(Cl)c(S(=O)(=O)Nc2ccccc2)c1` belongs “inactive”.
To `O=C(CSc1nccn1Cc1ccc(F)cc1)Nc1nc2ccccc2s1` belongs “inactive”.
To `COc1ccc(-c2nc(CSCC(=O)N3CCN(c4cc(Cl)ccc4C)CC3)c(C)o2)cc1` belongs 9.53 µM (active); to `COc1ccccc1C1Nc2c(sc3nc(C)cc(C)c23)C(=O)N1c1ccccc1` (stereo not drawn), “inactive”; to `CCS(=O)(=O)c1ncc(Cl)c(C(=O)NCc2ccc(OC)cc2)n1`, 19 µM (active).
With `CCOc1ccc(C(=O)Nc2ccc(S(=O)(=O)N3CCCCC3c3cccnc3)cc2)cc1` (stereo not drawn), the Potency is 21.3 µM (active).
`Cc1ccc(CNC(=O)c2c(Nc3c(C)cccc3C)sc(C(=O)c3ccccc3)c2N)cc1`: the Potency was 9.53 µM (active).
On to `CCc1ccc2c(c1)-c1ccccc1S(=O)(=O)N2CC(=O)N1CCCCC1`, for which the Potency result is “inactive”.
With `Cc1cc(Nc2cccc(C(F)(F)F)c2)nc2ccc(NC(=O)c3cccnc3)cc12`, the Potency is 19 µM (active).
To `Cc1nc(Nc2n[nH]c3c2CN(C(=O)N[C@H](CN(C)C)c2ccccc2)C3(C)C)c2sccc2n1` belongs “inactive”.
To `O=C(O)c1ccc2c(c1)N(Cc1ccc(F)cc1)C(=O)c1ccccc1S2=O` (stereo not drawn) belongs “inactive”; to `Cc1ccc(S(=O)(=O)Nc2cccc(-c3ccc(N4CCCCC4)nn3)c2)s1`, “inactive”.
To `COc1ccc(-n2c(/C=C/c3cccc4ccccc34)nc3ccccc3c2=O)cc1Cl` belongs “inactive”; to `Cn1c(NCCN(CCO)CCCc2ccc([N+](=O)[O-])cc2)cc(=O)n(C)c1=O`, “inactive”.
Turning to `CCC(=O)N1CCc2cc(S(=O)(=O)NCCC(=O)Nc3ccc(CC)cc3)ccc21`, the Potency result is “inactive”.
To `O=C(C=Cc1ccc(O)cc1)c1ccc(O)cc1O` belongs “inactive”.
For the molecule `CCOc1ccc(C(=O)N(Cc2cc(OC)c(OC)c(OC)c2)c2ccccn2)cc1`, the Potency result is “inactive”.
To `CCc1c(C)sc2c1CCN(Cc1ccc(F)cc1)C2c1ccccc1` (stereo not drawn) belongs “inactive”; to `C#C[C@]1(O)CC[C@H]2[C@H]3CCc4cc(OC)ccc4[C@H]3CC[C@@]21C`, “inactive”.
As to `COc1ccc(NC(=O)Cn2nc(-c3ccncc3)ccc2=O)cc1Cl`, the Potency result was “inactive”.
Consider `Cc1ccc(C)c(N2CCN(C(=O)C3CCN(c4nc(-c5ccc(C(C)C)cc5)no4)CC3)CC2)c1`, for which the Potency was 0.239 µM (active).
To `CN(C)Cc1ccc(-c2nc3cccc4c3n2CCNC4=O)cc1` belongs “inactive”; to `Cc1cc(Nc2sc(C(=O)c3ccc(F)cc3)c(N)c2C(=O)Nc2ccc(F)cc2)ccc1Cl`, 1.69 µM (active); to `Cn1cc(CNCC2CCN(c3ncc(C(=O)NO)cn3)CC2)c2ccccc21`, “inactive”.
To `COc1cc(OC)cc(C(=O)Nc2c(C(=O)Nc3ccc(F)cc3)oc3ccccc23)c1` belongs “inactive”; to `CCS(=O)(=O)N1CC(CC#N)(n2cc(-c3ncnc4[nH]ccc34)cn2)C1`, “inactive”.
Consider `CCN(Cc1ccccc1)C(=O)c1cc(-c2ccccc2)n[nH]1`, for which the Potency result is “inactive”.
To `CN(C)C(=O)COC(=O)Cc1ccc(OC(=O)c2ccc(N=C(N)N)cc2)cc1` belongs “inactive”.
On to `CCOc1ccc(C(=O)NCc2ccc3c(c2)CCN3C(=O)c2ccccc2)cc1`, for which the Potency result was “inactive”.
Consider `O=C(CCCCCCNC(=O)c1cnc(N(c2ccccc2)c2ccccc2)nc1)NO`, for which the Potency result was “inactive”.
